Laboratory results from PubChem BioAssay AID720550 (National Center for Advancing Translational Sciences (NCATS), 2013).
Records with an inconclusive call do not appear. Calls of active or inactive are those of the source. The call rests on the fitted dose curve; in most records, active means well fitted curve in the direction sought with a large enough effect; inconclusive means small, poorly fitted or top-dose-only effect, or another doubt; inactive means no such curve, though single readings can be large or run the other way.

test: qHTS for Inhibitors of Bloom's syndrome helicase (BLM): Thiazole Orange DNA Binding Counterscreen for SAR.; conditions: fluorescence; Potency: Thiazole orange DNA displacement; series mostly up to 57.1 µM; activity change, negative = displacement: at the top concentration
Method in brief: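 Counterscreen for nonspecific DNA binding: thiazole orange (100 nM) pre-bound to 50 nM unlabeled DNA, test compound added, 15 min room-temperature incubation, then ex 480/em 530 nm fluorescence measured; lack of displacement preferred.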

Compound	activity change, negative = displacement	Potency
CC(C)(C)c1cccc(NC(=O)Nc2nnc(-c3ccncc3)s2)c1	-29.7% (inactive)	–
N/C(=N\c1nnc(-c2ccncc2)s1)Nc1ccc(Cl)c(Cl)c1	20.4% (inactive)	–
Cc1cc(NC(=O)Nc2nnc(-c3cccnc3)s2)ccc1Cl	–	inactive
O=C(Nc1ccc2ccccc2c1)Nc1nnc(C2CCCCC2)s1	199% (inactive)	–
O=C(Nc1ccc(Br)cc1)Nc1nnc(-c2ccncc2)s1	62.4% (inactive)	–
O=c1c(Nc2ccc(Cl)c(Cl)c2)c(Nc2nnc(-c3ccncc3)s2)c1=O	–	4.57 µM (active)
O=C(Nc1ccc(-n2cncn2)c(F)c1)Nc1nnc(-c2ccncc2)s1	-0.894% (inactive)	–
O=C(Nc1ccc(Cl)c(Cl)c1)Nc1nnc(-c2ccc(F)cc2)s1	-18.2% (inactive)	–
CCOC(=O)c1cccc(NC(=O)Nc2nnc(-c3ccncc3)s2)c1	91.3% (inactive)	–
N#Cc1cc(NC(=O)Nc2nnc(-c3ccncc3)s2)ccc1-c1cn[nH]c1	-13.8% (inactive)	–
O=C(NCc1ccccc1)Nc1nnc(-c2ccncc2)s1	-0.576% (inactive)	–
N#Cc1cc(NC(=O)Nc2nnc(-c3ccncc3)s2)ccc1Br	-29.5% (inactive)	–
N/C(=N\c1nnc(-c2ccncc2)s1)Nc1ccc(F)c(C(F)(F)F)c1	–	inactive
N#Cc1cc(NC(=O)Nc2nnc(-c3ccncc3)s2)ccc1F	-16.5% (inactive)	–
Cc1cc(NC(=O)Nc2nnc(C3CCCCC3)s2)ccc1Cl	100% (inactive)	–
CCCCCCNC(=O)Nc1nnc(-c2ccncc2)s1	-0.682% (inactive)	–
O=C(Nc1nnc(-c2ccncc2)s1)Nc1cccc2ccccc12	1.97% (inactive)	–
Cc1cc(NC(=O)Nc2cccc(-c3ccncc3)n2)ccc1Cl	–	inactive
O=C(Nc1ccc(Cl)c(C(F)(F)F)c1)Nc1cccc(-c2ccncc2)n1	76.7% (inactive)	–
O=S(=O)(Cc1ccc(Cl)c(Cl)c1)Nc1nnc(-c2ccncc2)s1	7.75% (inactive)	–

Compound	activity change, negative = displacement	Potency
O=C(Nc1nnc(-c2ccncc2)s1)NC12CC3CC(CC(C3)C1)C2	91.5% (inactive)	–
O=C(Nc1nnc(-c2ccncc2)s1)Nc1cc(C(F)(F)F)ccc1F	20% (inactive)	–
O=C(Nc1ccc2ccccc2c1)Nc1nnc(-c2ccncc2)o1	1.59% (inactive)	–
O=C(Nc1ccc(F)nc1)Nc1nnc(-c2ccncc2)s1	19.6% (inactive)	–
O=C(Nc1ccc(N2CCOCC2)c(C(F)(F)F)c1)Nc1nnc(-c2ccncc2)s1	–	4.08 µM (active)
O=C(Nc1nnc(-c2ccncc2)s1)Nc1ccc(Cl)cc1Cl	10% (inactive)	–
O=C(Nc1ccc(Cl)c(Cl)c1)Nc1cccc(-c2ccncc2)n1	-5.13% (inactive)	–
O=C(Nc1ccc(F)c(C(F)(F)F)c1)Nc1nnc(-c2ccncc2)s1	–	inactive
O=C(Nc1ccc2ccccc2c1)Nc1nnc(-c2ccc(Cl)cc2)s1	-23.2% (inactive)	–
O=C(Nc1ccc(F)c(C(F)(F)F)c1)Nc1nc(-c2ccncc2)cs1	96.9% (inactive)	–
O=C(Nc1ccc2sccc2c1)Nc1nnc(-c2cccnc2)s1	8.73% (inactive)	–
S=C(Nc1ccc(Cl)c(Cl)c1)Nc1nnc(-c2ccncc2)o1	-26.8% (inactive)	–
Cc1cc(NC(=O)Nc2nnc(-c3ccncc3)s2)ccc1C#N	12.5% (inactive)	–
CN(C(=O)Nc1ccc2ccccc2c1)c1nnc(-c2ccncc2)s1	387% (inactive)	–
COc1ccc(-c2nnc(NC(=O)Nc3ccc4ccccc4c3)s2)cc1OC	141% (inactive)	–
O=C(Nc1ccc(Cl)c(Cl)c1)Nc1nnc(NC2CCNCC2)s1	-3.25% (inactive)	–
O=C(Nc1ccc(F)c(C(F)(F)F)c1)Nc1nnc(-c2ccncc2)o1	-22.2% (inactive)	–
O=C(Nc1ccc2ccccc2c1)Nc1nnc(-c2cccnc2)s1	7.64% (inactive)	–
O=C(Nc1ccc(Cl)c(Cl)c1)Nc1nnc(-c2ccncc2)o1	-2.02% (inactive)	–
